# Reference: PubChem BioAssay AID504332 (National Center for Advancing Translational Sciences (NCATS), 2011)
# Values joined by “and” are separate entries in the source; they are usually repeats but may differ in a detail not shown here. Equal values may be shown once. Out of some 350,000 compounds screened, about 31,000 (8.9%) were called active. About 15% were inconclusive and are not listed. The sample holds actives, similar compounds and a random draw of the others, so the mix is not that of the screen. The call rests on the fitted dose curve; in most records, active means well fitted inhibition curve with a large enough effect; inconclusive means small, poorly fitted or top-dose-only effect; inactive means no such curve, though single readings can be large or run the other way. A structure can be active in one record and inactive in another.
# Molecular target: Histone-lysine N-methyltransferase EHMT2 (Homo sapiens) (UniProt Q96KQ7)
# Sequence (Q96KQ7 913-1193 limits assumed): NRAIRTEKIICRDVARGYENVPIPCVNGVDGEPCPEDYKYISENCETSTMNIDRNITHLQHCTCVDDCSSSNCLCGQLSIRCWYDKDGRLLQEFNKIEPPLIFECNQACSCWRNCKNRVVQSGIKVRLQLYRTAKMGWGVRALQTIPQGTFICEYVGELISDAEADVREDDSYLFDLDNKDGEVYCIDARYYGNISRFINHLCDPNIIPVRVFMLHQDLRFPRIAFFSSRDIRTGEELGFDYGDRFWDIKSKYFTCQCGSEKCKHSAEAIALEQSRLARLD
# Assay: qHTS Assay for Inhibitors of Histone Lysine Methyltransferase G9a; further: nearly all actives have a fitted effect of over 75% in size
# Conditions: G9a H3K9 monomethylation, AlphaScreen, 2 h; series mostly up to 59 µM; activity, negative = inhibition: at the top concentration
# In short: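 G9a (20 nM) preincubated 15 min RT with compounds, then 500 nM biotinylated H3K9 peptide and 20 uM SAM added; 2 h RT reaction. Monomethyl-H3K9 product detected by AlphaScreen with anti-H3K9me1 antibody, streptavidin donor and anti-rabbit IgG acceptor beads.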
# On the % scale 0 is the no-effect control and ±100 the full control effect; potency means the concentration at half of the fitted maximal effect.
Compound,"activity, negative = inhibition",Potency
CCn1c(=O)c(C(=O)NCc2ccc3c(c2)OCO3)c(O)c2ccccc21,8.89% [at 0.501 µM] (inactive),
COc1ccc(C2NC(=S)NC3=C2CCc2ccccc23)cc1OC (stereo not drawn),,0.631 µM (active)
Cc1cccc(C)c1NC(=O)CNC(=O)c1ccc2c(c1)OCCO2,-11.7% (inactive),
O=C(CCC(=O)N1CCN(S(=O)(=O)c2ccccc2)CC1)NC1CCCc2ccccc21 (stereo not drawn),11.3% (inactive),
CCOC(=O)C1CCCN(S(=O)(=O)c2cc(-c3cc(C)no3)ccc2OC)C1 (stereo not drawn),-28.7% (inactive),
Cc1c(C(=O)Nc2ccccn2)oc2ccc(Br)cc12,2.88% [at 102 µM] (inactive),
CC(C)(C)C(=O)CSc1ccc(S(=O)(=O)N2CCCC2)cn1,-13.9% [at 2.33 µM] (inactive),
COC(=O)C1=NN(c2ccccc2)C2C(=O)N(c3ccccc3OC)C(=O)C12 (stereo not drawn),,inactive
Cc1ccc(-c2nn(-c3ccccc3)cc2/C=C2\SC(=S)N(CCCCCC(=O)O)C2=O)o1,,3.98 µM (active)
O=C(c1ccccn1)c1ncc(C(F)(F)F)cc1Cl,22.6% [at 102 µM] (inactive),
O=C(CN1CCN(Cc2ccc(Cl)cc2)C1=O)NCc1ccc(F)cc1,-4.97% (inactive),
CCCNC(=O)C1CCN(c2nc3ccc(C)cc3[nH]2)CC1,-0.986% (inactive),
NC(N)=N/N=C/c1ccc(OCc2ccc(Cl)cc2Cl)cc1,,50.1 µM (active)
CCn1cc(C(=O)N2CC(C)CC(C)C2)c(=O)c2cc(S(=O)(=O)N3CCCC3)ccc21 (stereo not drawn),12.6% [at 102 µM] (inactive),
COC(=O)c1cc(NC(=O)c2cccnc2)ccc1N1CCOCC1,-2.27% [at 0.501 µM] (inactive),
CCCc1ccc(C(=O)COC(=O)CN2C(=O)NC3(CCCCC3C)C2=O)cc1 (stereo not drawn),-4.43% [at 12.7 µM] (inactive),
CCOC(=O)c1ccccc1NC(=O)COC(=O)C(Cc1c[nH]c2ccccc12)NC(C)=O (stereo not drawn),-26.2% [at 102 µM] (inactive),
COc1ccccc1N1CCN(S(=O)(=O)c2ccc(Cl)cc2)CC1,-9.73% [at 102 µM] (inactive),
C=CCOc1ccc(C(=O)Nc2ccccc2C(=O)N2CCCC2)cc1,0.754% [at 102 µM] (inactive),
COc1ccccc1Nc1ncc(C(C)=O)c(C)n1,20.8% [at 102 µM] (inactive),
COc1ccccc1CNC(=O)c1ccc(NC(=O)N2CC(C)Sc3ccccc32)cc1 (stereo not drawn),7.67% (inactive),
CCOc1ccc(S(=O)(=O)Nc2ccc(C(=O)NCCCN3CCCC3=O)cc2)cc1,12.9% (inactive),
O=C1[C@H]2[C@@H](c3ccc(F)cc3)N3C(=O)N(c4ccc(C(F)(F)F)cc4)C(=O)[C@@]3(Cc3ccccc3)[C@H]2C(=O)N1C1CCCCC1,1.06% [at 12.7 µM] (inactive),

Compound,"activity, negative = inhibition",Potency
CCN(Cc1ccccc1)C(=O)Cc1ccc(OC)c(S(=O)(=O)N2CCOCC2)c1,-30.1% [at 102 µM] (inactive),
Cc1ccc([C@@H]2CC=C(C(=O)O)[C@H](c3cccc(Cl)c3)N2S(=O)(=O)c2ccc(C)cc2)cc1,3.76% [at 2.33 µM] (inactive),
CCOc1ccc(C(=O)COC(=O)c2ccc(-n3cnnn3)cc2)cc1,51.5% [at 102 µM] (inactive),
COc1cc2ccccc2cc1C(=O)Nc1ccccc1C,16.4% (inactive),
COc1ccc(CCNC(=O)CCc2c(C)nc3c(c(C)nn3-c3ccc(C)c(C)c3)c2C)c(OC)c1OC,-1.62% (inactive),
COc1cc(Cl)c(NC(=O)CC(C)S(=O)(=O)c2cc3c(cc2C)NC(=O)CO3)c(OC)c1 (stereo not drawn),-34% (inactive),
COc1ccccc1N1CCN(c2ncnc3onc(-c4ccc(F)cc4)c23)CC1,-23% (inactive),
Cc1cc(C)c2nc(SCC(=O)N(C)C3CCS(=O)(=O)C3)cc(C)c2c1 (stereo not drawn),,44.7 µM (active)
CCn1c(SCC(=O)Nc2cc(C)c(Cl)cc2OC)nnc1-c1ccco1,-6.92% (inactive),
COc1ccccc1-c1nnc(SCC(N)=O)o1,-28.6% (inactive),
O=C(Nc1ccc(Br)cc1)c1ccc(Br)c(S(=O)(=O)NCc2ccccc2)c1,-2.54% (inactive),
CCN(CC)CCn1cnc2c1c(=O)[nH]c(=O)n2Cc1ccccc1,20.1% [at 2.33 µM] (inactive),
COc1ccc2c(c1)Cc1sc(NC(=O)c3ccccc3Br)nc1-2,,25.1 µM (active)
Cc1c(Cl)cccc1NC(=O)C1CCCN(C(=O)c2cnn(-c3ccccc3)c2-n2cccc2)C1 (stereo not drawn),-2.57% (inactive),
Cc1ccc(/C=N/NC(=S)NC2CCCCC2)o1,,50.1 µM (active)
Cc1ccc(-n2nc(-c3ccco3)cc2C(=O)NCc2cccnc2)cc1,,2.51 µM (active)
CCCCCC(=O)Nc1ccc(C(=O)N/N=C/c2ccc([N+](=O)[O-])cc2)cc1,6.96% [at 102 µM] (inactive),
CC(=O)c1nn(-c2ccc(OC(F)(F)F)cc2)nc1Nc1ccccc1,9.69% (inactive),
CCOc1ccc(N/C=C/C(=O)c2cc(OC)c(OC)c(OC)c2)cc1,-10.6% [at 0.501 µM] (inactive),
O=S(=O)(c1ccccc1)N1CCC(c2ccccc2)CC1,0.779% [at 2.33 µM] (inactive),
Cc1ccc(CC(=O)Nc2ccc(OC(F)F)c(Cl)c2)cc1C,33% (inactive),
Cc1ccc(NC(=O)CCCNC(=O)c2ccc(Cl)cc2)cc1S(=O)(=O)N1CCOCC1,-11.6% (inactive),
CC1CCN(CC(O)COc2ccc(C(=O)c3ccccc3)cc2)CC1 (stereo not drawn),3.75% [at 0.501 µM] (inactive),

Compound,"activity, negative = inhibition",Potency
Oc1cccc(/C=N/Nc2ccc(Cl)nn2)c1O,32.7% [at 102 µM] (inactive),
CCOC(=O)C1CCN(S(=O)(=O)c2ccc3c(c2)N(C(C)=O)CCO3)CC1,-0.322% [at 102 µM] (inactive),
CC(C)N(C(=O)Cn1c(SCC(=O)N2CCN(c3ccccc3)CC2)nc2ccccc21)C(C)C,2.09% [at 102 µM] (inactive),
C[N+](C)(CCCCCC[N+](C)(C)CCCN1C(=O)c2cccc3cccc(c23)C1=O)CCCN1C(=O)c2cccc3cccc(c23)C1=O,,inactive and 22.4 µM (active)
c1ccc(CC2CCN(c3nc4ccccc4n4cnnc34)CC2)cc1,26.6% [at 12.7 µM] (inactive),
NC(=O)c1sc(-c2ccsc2)cc1N,,14.1 µM (active)
O=C(CN1C(=O)COc2ccc(S(=O)(=O)N3CCOCC3)cc21)N1CCN(c2cccc(Cl)c2)CC1,-5.56% (inactive),
CCOC(=O)C1CCN(C(=O)C2CCCN(S(=O)(=O)c3ccc(OC)c(Cl)c3)C2)CC1 (stereo not drawn),2.19% [at 102 µM] (inactive),
CC1CCC(N2CC(=O)N(CCC3=CCCCC3)C(c3ccc(F)cc3)C2=O)CC1 (stereo not drawn),8.16% (inactive),
Cc1ccc(CNC(=O)CCc2c(C)nc3nc(CNC(=O)OC(C)(C)C)nn3c2C)cc1,-2.86% (inactive),
CCOc1ccc(NC(=O)Nc2cc(C)ccc2OC)cc1,28.6% (inactive),
COc1ccc(-c2noc(CCCC(=O)NC3CCCC3)n2)cc1OC,,79.4 µM (active)
CCc1ccc(C2CC(=O)c3c([nH]c(C(=O)OCc4ccc(C)cc4)c3C)C2)cc1 (stereo not drawn),-1.01% (inactive),
COc1ccc(-n2c(SC)nc3sc4c(c3c2=O)CCN(C(C)=O)C4)cc1,12% (inactive),
Cc1ccnc(-n2sc3ccccc3c2=O)n1,,1 µM (active)
O=C(Nc1ncc([N+](=O)[O-])s1)C1COc2ccccc2O1 (stereo not drawn),-2.98% [at 12.7 µM] (inactive),
Cc1cccc(NC(=O)Cn2c(=O)n(CCC(C)C)c(=O)c3cccnc32)c1,-1.53% (inactive),
CC(C)n1c(SCC(=O)Nc2ccccc2N2CCCCC2)nc2c1c(=O)n(C)c(=O)n2C,5.12% (inactive),
O=C(Nc1cccnc1Cl)c1cc(-c2ccccc2O)on1,11.2% [at 102 µM] (inactive),
COc1ccc(C)cc1-n1c(-c2ccc(C)cc2)cc2c1CC(C)(C)CC2=O,13.1% (inactive),
COc1ccc(OCC(=O)N2CCOCC2)cc1,6.34% [at 12.7 µM] (inactive),
O=C(Nc1cc(C(F)(F)F)ccc1Cl)c1cc2nc(-c3ccc4c(c3)OCO4)cc(C(F)(F)F)n2n1,-1.62% (inactive),
O=C(CNCc1ccco1)Nc1cc(S(=O)(=O)N2CCOCC2)ccc1N1CCCC1,,50.1 µM (active)

Compound,"activity, negative = inhibition",Potency
CC(C)Oc1ccc(CNC(=O)C2CCN(c3nc4ccccc4n(C)c3=O)CC2)cc1,0.276% (inactive),
Cc1ccc(/C=C/C(=O)OCC(=O)Nc2cccnc2Cl)cc1,5.18% [at 12.7 µM] (inactive),
CC(=O)Nc1ccc(Nc2cc(C)nc(Nc3ccc(NC(C)=O)cc3)n2)cc1,-6.09% [at 2.33 µM] (inactive),
CCCc1nc2c(C)cc(-c3nc4ccccc4n3C)cc2n1Cc1ccc(-c2ccccc2C(=O)O)cc1,-43.4% [at 2.33 µM] (inactive),4.47 µM (active)
COc1ccc(S(=O)(=O)Nc2ccc3cn[nH]c3c2)cc1[N+](=O)[O-],-20.9% [at 12.7 µM] (inactive),
COc1ccccc1N1CC(C(=O)NCCN2C(=O)S/C(=C\c3cccnc3)C2=O)CC1=O (stereo not drawn),2.97% [at 12.7 µM] (inactive),
O=C(Nc1cc(S(=O)(=O)N2CCOCC2)ccc1OCC(F)(F)F)c1ccc(N2CCCC2=O)cc1,-48.4% [at 102 µM] (inactive),
c1ccc2cc(CCCc3cc4ccccc4cn3)ncc2c1,5.78% [at 0.501 µM] (inactive),
COc1cc(C(=O)NCc2ccncc2)cc(Br)c1OCc1ccccc1,1.4% [at 102 µM] (inactive),
Cc1ccc(Cc2nnc(SCC(=O)Nc3ccccc3C)[nH]c2=O)cc1,1.18% [at 102 µM] (inactive),
O=C(NCCC1CCCCN1S(=O)(=O)c1ccc(F)cc1)C(=O)NC1CC1 (stereo not drawn),16.1% [at 0.501 µM] (inactive),
COc1ccc(Cc2nnc(NC(=O)c3ccc(OC)cc3OC)s2)cc1,-7.06% [at 0.501 µM] (inactive),
Cc1cc(C(=O)OC(C)C(=O)Nc2cccc(S(=O)(=O)N3CCOCC3)c2)c(C)o1 (stereo not drawn),-16.9% [at 102 µM] (inactive),
Cc1cccc(N2CCN(S(=O)(=O)c3ccc4[nH]c5c(c4c3)CCCCC5)CC2)c1C,-34.1% (inactive),
Cc1cccc(CSc2nc3c(c(=O)n2C)SCC3)c1,,50.1 µM (active)
COc1cc(Nc2nc(-c3ccc(OC)c(OC)c3)nc3ccccc23)cc(OC)c1,-2.06% (inactive),
COc1ccc(Nc2ncc3c(n2)CCN(C(=O)OC(C)(C)C)C3)cc1,-31.3% (inactive),
Cc1ccc(CC(=O)N(C)CC(=O)N(CC(C)C)c2c(N)n(CC(C)C)c(=O)[nH]c2=O)cc1C,10.8% [at 2.33 µM] (inactive),
COc1ccc(C(=O)CSc2nc(C)cc(C)n2)cc1[N+](=O)[O-],14.2% (inactive),
Cc1ccc(NN=Nc2nc3c([nH]2)c(=O)n(C)c(=O)n3C)cc1,,1.58 µM (active)
CCN1CCC(N(Cc2ccc(F)cc2)C(=O)Nc2cc(C)ccc2C)CC1,-29.4% (inactive),
COc1ccc(OCC(=O)NNC(=O)c2cccc(C)c2)cc1,1.31% [at 102 µM] (inactive),
COc1ccc(C)cc1NC(=O)C(=O)NCCc1sc(-c2cccc(C)c2)nc1C,13.1% (inactive),
